Data: PubChem BioAssay AID1159580 (chemical genetic matrix, 2015)
“And” between values parts separate entries of the source, which are not always exact repeats. Equal entries are not always repeated. The whole screen tested about 5,500 compounds, of which about 2,000 (36%) were called active. Roughly 18% stayed inconclusive and do not appear here. Rule as the data show it: active = normalized growth mostly below about 0.91 (no sharp cut-off); inconclusive = no clear call, values can overlap the other calls; inactive = mostly above about 0.92. The list shows a part of the results.

Experiment: chemical genetic growth profiling, strain panel (AID 1159580);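 also: tested at 20 µM; growth read once vehicle control cultures reached saturation at 30 °C; 1 = growth at the plate median or of vehicle wells; lower values mean less growth of the strain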
Details: S. cerevisiae deletion strains, growth OD

Measured: normalized growth

COc1ccccc1N1CCN(CCCNc2cc(=O)n(C)c(=O)n2C)CC1
inactive: locus YAL013W, strain DEP1, hits give low values 0.976 | locus YAL021C, strain ccr4, hits give low values 0.998 | locus YAL026C, strain drs2, hits give low values 1.02 | locus YAL030W, strain snc1, hits give low values 1.01 | locus YAL040C, strain CLN3, hits give low values 1 | locus YBL061C, strain skt5, hits give low values 1.01 | locus YBR009C, strain hhf1, hits give low values 1 | locus YBR021W, strain FUR4, hits give low values 1.05 | locus YBR023C, strain chs3, hits give low values 1.02 | locus YBR171W, strain sec66, hits give low values 1.02 | locus YBR229C, strain ROT2, hits give low values 0.952 | locus YBR231C, strain swc5, hits give low values 1.01 | locus YBR279W, strain paf1, hits give low values 1.01 | locus YCL011C, strain gbp2, hits give low values 1.01 | locus YCL016C, strain dcc1, hits give low values 1.01 | locus YCL029C, strain bik1, hits give low values 0.984 | locus YCL061C, strain MRC1 (second series), hits give low values 1 | locus YCL061C, strain MRC1, hits give low values 1.02 | locus YCL069W, strain vba3, hits give low values 1.02 | locus YCR088W, strain abp1, hits give low values 1.01 | locus YDL005C, strain med2, hits give low values 1.02 | locus YDL035C, strain GPR1, hits give low values 0.986 | locus YDL040C, strain nat1, hits give low values 0.994 | locus YDL074C, strain BRE1, hits give low values 0.961 | locus YDL101C, strain DUN1, hits give low values 0.959 | locus YDL134C, strain PPH21, hits give low values 0.984 | locus YDL185W, strain tfp1, hits give low values 0.961 | locus YDL192W, strain arf1, hits give low values 0.99 | locus YDR001C, strain nth1, hits give low values 1.01 | locus YDR069C, strain doa4, hits give low values 1.01 | locus YDR101C, strain arx1, hits give low values 0.994 | locus YDR137W, strain rgp1, hits give low values 1.03 | locus YDR150W, strain NUM1, hits give low values 0.968 and 1.01 | locus YDR159W, strain sac3, hits give low values 1 | locus YDR162C, strain NBP2, hits give low values 0.962 | locus YDR195W, strain ref2 1.01 | locus YDR297W, strain sur2, hits give low values 1.01 | locus YDR318W, strain mcm21, hits give low values 1.01 | locus YDR334W, strain swr1, hits give low values 1.02 | locus YDR335W, strain msn5, hits give low values 1.02 | locus YDR363W, strain ESC2, hits give low values 1 | locus YDR388W, hits give low values 0.998 | locus YDR392W, strain spt3, hits give low values 0.944 | locus YDR502C, strain sam2, hits give low values 1 | locus YEL003W, strain gim4, hits give low values 1.01 | locus YEL037C, strain rad23, hits give low values 1.01 | locus YEL061C, strain CIN8 (second series), hits give low values 1.01 | locus YEL061C, strain CIN8, hits give low values 0.986 | locus YER002W, strain NOP16, hits give low values 0.991 | locus YER015W, strain faa2, hits give low values 1.02 | locus YER016W, strain bim1, hits give low values 1.02 | locus YER110C, hits give low values 0.994 | locus YER111C, strain swi4, hits give low values 1 | locus YER155C, strain BEM2 (second series), hits give low values 1.02 | locus YER155C, strain BEM2, hits give low values 0.993 | locus YER167W, strain BCK2, hits give low values 0.98 | locus YFR010W, strain ubp6, hits give low values 1.02 | locus YGL078C, strain dbp3, hits give low values 0.99 | locus YGL086W, strain mad1, hits give low values 1.01 | locus YGL167C, strain pmr1, hits give low values 1.01 | locus YGL173C, strain kem1, hits give low values 1.01 | locus YGL227W, strain vid30, hits give low values 1.01 | locus YGL240W, strain doc1, hits give low values 0.996 | locus YGL248W, strain PDE1, hits give low values 0.974 | locus YGL253W, strain hxk2, hits give low values 1.01 | locus YGR078C, strain PAC10, hits give low values 0.981 and 0.985 | locus YGR135W, strain pre9, hits give low values 0.985 | locus YGR229C, strain SMI1, hits give low values 1.01 | locus YGR252W, strain gcn5, hits give low values 1.05 | locus YHR013C, strain ard1, hits give low values 1.01 | locus YHR027C, strain rpn1, hits give low values 1.01 | locus YHR030C, strain SLT2, hits give low values 0.983 | locus YHR079C, strain IRE1 (second series), hits give low values 1 | locus YHR094C, strain hxt1, hits give low values 0.992 | locus YHR129C, strain ARP1, hits give low values 0.988 | locus YHR142W, strain chs7, hits give low values 1.01 | locus YHR200W, strain rpn10, hits give low values 0.994 | locus YIL066C, strain RNR3, hits give low values 0.985 | locus YIL073C, strain SPO22, hits give low values 0.998 | locus YIL125W, strain kgd1, hits give low values 0.997 | locus YIR030C, strain dcg1, hits give low values 0.983 | locus YJL092W, strain hpr5, hits give low values 1.01 | locus YJL095W, strain BCK1 (second series), hits give low values 1.01 | locus YJL095W, strain BCK1, hits give low values 1 | locus YJL115W, strain asf1, hits give low values 1.03 | locus YJL129C, strain trk1, hits give low values 1.05 | locus YJL134W, strain LCB3, hits give low values 0.98 | locus YJL154C, strain vps35, hits give low values 1.02 | locus YJL164C, strain tpk1, hits give low values 1.01 | locus YJL166W, strain qcr8, hits give low values 1.01 | locus YJL168C, strain set2, hits give low values 0.998 | locus YJL187C, strain SWE1 (second series), hits give low values 0.978 | locus YJL187C, strain SWE1, hits give low values 1.01
